The whole screen tested about 310,000 compounds, of which about 18,000 (5.8%) were called active. Inconclusive results (about 22%) are left out. Calls come from the whole dose curve; as a rule, active = well fitted inhibition curve with a large enough effect; inconclusive = small, poorly fitted or top-dose-only effect, or another doubt; inactive = no such curve, though single readings can be large or run the other way. The entries come from a sample that favours actives as a whole. Where a call stands in place of a potency, no number is given.
Potency is the fitted concentration of half-maximal effect.

The nature of this assay: Primary qHTS for delayed death inhibitors of the malarial parasite plastid, 48 hour incubation. Conditions: P. falciparum luciferase growth in erythrocytes; series mostly up to 28.7 µM. In outline: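 Compounds are pin-transferred into medium, infected erythrocytes (2% hematocrit, 0.1% parasitemia final) are added, and plates sit one parasite generation at 37 C in 5% CO2. Detection reagent is then added and luminescence measured.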
(In general: Quantitative high-throughput screening tests each substance at several concentrations.)
On to `COc1cc(C2C(C(=O)c3ccc(C)o3)=C(O)C(=O)N2CCc2ccccc2)ccc1O` (stereo unspecified), for which the Potency entry is “inactive”.

With `COc1ccccc1Oc1ccc(N2CC(C(=O)OCC(=O)c3ccc(F)cc3)CC2=O)cc1` (stereo unspecified), the Potency entry was “inactive”.

Consider `Cc1cc(OCC(=O)N(C)c2c(N)n(Cc3ccccc3)c(=O)[nH]c2=O)c(C(C)C)cc1Cl`, for which the Potency entry is “inactive”.

Take `C#CCOCCOCCOCCNc1nc(N2CCN(C(=O)[C@H](CCCCN)n3cc(CCC(=O)O)nn3)CC2)nc(N2CCN(C(=O)[C@H](CCCCN)n3cc(CC(C)O)nn3)CC2)n1` (stereo partly specified): the Potency result was “inactive”.

For `COC/C=C/C1=CC2=CC(=O)C(C)(OC(=O)CCC(=O)OC)C(=O)C2=CO1` (stereo unspecified), the Potency result was “inactive”.

With `CC1CC(C)CN(S(=O)(=O)c2cccc3nonc23)C1` (stereo unspecified), the Potency entry is “inactive”.

Turning to `CCCn1nnnc1NCc1ccc(OC)cc1`, the Potency entry is “inactive”.

`Cc1ccc(C)c(NC(=O)COC(=O)CSc2ccccc2)c1`: the Potency result was “inactive”.

In the case of `CCOC(=O)c1c(-c2ccccc2)oc2ccc(OCC(=O)NN)cc12`, the Potency entry is “inactive”.

In the case of `O=C(OCC(=O)c1c[nH]c2ccccc12)c1cccc(O)c1`, the Potency entry was “inactive”.

Consider `Cc1ccccc1NC(=O)c1cc(S(=O)(=O)Nc2cccc(C(=O)O)c2)ccc1Cl`, for which the Potency result was “inactive”.

`COc1ccc(CCN2CC(C(=O)NCCN3CCNC3=O)CCC2=O)cc1` (stereo unspecified): the Potency result was “inactive”.

As to `COc1ccc(C=C(C#N)C#N)c(CSc2ccccn2)c1`, the Potency entry was “inactive”.

`COc1ccc(C2CC(c3ccccc3)=NN2C(=O)CSc2nccc(=O)[nH]2)cc1` (stereo unspecified): the Potency entry is “inactive”.

On to `O=[N+]([O-])c1ccc(N/N=C2/CCCCC2c2ccccn2)c([N+](=O)[O-])c1` (stereo unspecified), for which the Potency result was “inactive”.

Consider `Cc1ccc(C2=NN(C(=O)CSc3nc(N)cc(N)n3)C(c3ccco3)C2)cc1` (stereo unspecified), for which the Potency result is “inactive”.

As to `O=S(=O)(NC1CCCCC1N1CCCCC1)c1ccc(Cl)cc1` (stereo unspecified), the Potency entry was “inactive”.

As to `CCCCOC(=O)c1[nH]c(C)c(C(=O)OC)c1C`, the Potency result is “inactive”.

Turning to `COC(=O)C1=C(c2cccc(OCc3ccccc3)c2)C[C@@H]2CC[C@H]1N2C(=O)NCc1ccc(Br)cc1`, the Potency was 11.7 µM (active).

Regarding `COc1ccc(C(=O)Nc2cccnc2)cc1C(=O)Nc1cccnc1`, the Potency result is “inactive”.

Turning to `O=C(O)/C=C/c1ccc(OCCCF)cc1`, the Potency entry was “inactive”.

For the compound `C[N+]12CN3CN(CN(C3)C1)C2`, the Potency is 13.1 µM (active).

Turning to `O=C(CN1CCCCCC1)Nc1ccc(Br)cc1[N+](=O)[O-]`, the Potency entry is “inactive”.

For `O=C(NCc1ccc(Cl)cc1)C1CCN(S(=O)(=O)c2cccs2)CC1`, the Potency entry was “inactive”.

As for `CCOC(=O)c1ccc(NC(=O)CSc2ncccn2)cc1`, the Potency result is “inactive”.

Regarding `COc1ccc(C(=O)CN2C(=O)NC3(CCc4ccccc43)C2=O)c(OC)c1` (stereo unspecified), the Potency entry is “inactive”.

Take `Cc1cccc(C)c1NC(=S)N1CCCCCC1`: the Potency result was “inactive”.

As to `COc1ccccc1/C=C1\SC(=O)N(CCC(=O)N(C)C2CCS(=O)(=O)C2)C1=O` (stereo unspecified), the Potency entry is “inactive”.

For the compound `CN(CCc1ccccc1)c1ccc([N+](=O)[O-])cn1`, the Potency result was “inactive”.

Turning to `Cc1ccc(Cn2c(SCC(=O)N/N=C/c3ccccc3OCC(=O)O)nc3ccccc32)cc1`, the Potency entry was “inactive”.

As for `O=C(NCc1ccccc1Cl)C1CCCN1S(=O)(=O)c1ccc(F)cc1` (stereo unspecified), the Potency entry is “inactive”.

As for `CC(OC(=O)CN1C(=O)C2CCCCC2C1=O)C(=O)Nc1ncc(Cl)cc1Cl` (stereo unspecified), the Potency entry is “inactive”.

For the compound `O=C(CNC(=O)c1ccc2ccccc2c1)Nc1ncccc1O`, the Potency entry is “inactive”.

For the compound `COc1ccc(CNC(=O)C(c2ccc(O)cc2)N(Cc2ccco2)C(=O)c2snc(C(N)=O)c2N)cc1` (stereo unspecified), the Potency is 13.1 µM (active).

For `O=C(CSc1n[nH]c(-c2cccs2)n1)N1CCCCC1`, the Potency result was “inactive”.

Consider `CCN(CC)c1ccc(NC(=O)CN2C(=O)NC3(CCc4ccccc43)C2=O)cc1` (stereo unspecified), for which the Potency result is “inactive”.

With `Cc1ccc2nc(SCC(=O)N3CCN(c4ccccc4)CC3)nc(=O)n2c1`, the Potency entry is “inactive”.

Consider `CCOC(=O)c1c(-c2ccccc2)oc2ccc(OCC(N)=O)cc12`, for which the Potency result was “inactive”.

Take `CC(=O)c1ccc(N2Cc3ccccc3C2)cc1`: the Potency result is “inactive”.

With `CCCOc1ccccc1C(=O)NCCCC(=O)O`, the Potency result was “inactive”.

As for `CN(C)S(=O)(=O)c1ccc(C(=O)NCC2(N3CCOCC3)CCCCC2)cc1`, the Potency result is “inactive”.

Regarding `CSc1ccc(CCNC(=O)CS(=O)(=O)Cc2nc(-c3ccccc3F)oc2C)cc1`, the Potency result is “inactive”.

For the compound `Cc1c(C=O)n(C)n(-c2ccccc2)c1=O`, the Potency entry is “inactive”.

As for `Cc1cc(NC(C)C)n2c(nc3ccccc32)c1C#N`, the Potency result was “inactive”.

Regarding `CCCc1nc2c(C)cc(-c3nc4ccccc4n3C)cc2n1Cc1ccc(-c2ccccc2C(=O)O)cc1`, the Potency is 3.79 µM (active).

`COC(=O)CN(C(=S)Nc1ccc(Cl)cc1)C1CC(=O)N(c2ccc(OC)cc2)C1=O` (stereo unspecified): the Potency entry was “inactive”.

With `CCOC(=O)N1CCN(CCC(=O)Nc2cc(OC)ccc2OC)CC1`, the Potency result is “inactive”.

In the case of `O=C(Nc1ccc(C2CC2(Cl)Cl)cc1)c1cccc([N+](=O)[O-])c1` (stereo unspecified), the Potency result was “inactive”.

Regarding `O=C(CCNS(=O)(=O)c1ccccc1)Nc1ccc(Cl)cc1C(=O)c1ccccc1`, the Potency was 11.7 µM (active).

Turning to `O=C(O)[C@@H](S)[C@H](S)C(=O)O`, the Potency was 4.26 µM (active).

With `CNC(=O)CN1C(=O)NC(c2ccccc2)(c2ccccc2)C1=O`, the Potency entry is “inactive”.

For `COc1cccc(C(=O)OCC(=O)c2[nH]c(C)c(C(C)=O)c2C)c1`, the Potency result was “inactive”.

On to `CCC(C(=O)NC1CCCC1)N(C(=O)Cn1nnc(-c2ccc(C)o2)n1)c1ccc(OC)c(OC)c1` (stereo unspecified), for which the Potency was 10.4 µM (active).

In the case of `COc1ccc(C2=NN(C(=O)CSc3nc(=O)n4ccc(C)cc4n3)C(c3ccc(C)cc3)C2)cc1` (stereo unspecified), the Potency was 9.28 µM (active).

Turning to `COc1ccc(CN2C(=O)CN=C2Nc2ccc(C)cc2C)cc1`, the Potency result was “inactive”.

As to `CC(=O)c1nc2ccccc2n1Cc1ccccc1`, the activity change, negative = inhibition was 18.9% [at 0.00184 µM] (inactive).

Consider `CCOCCCNc1c(CC)c(C)c(C#N)c2nc3ccccc3n12`, for which the Potency was 3.29 µM (active).

Regarding `O=S(=O)(Nc1ccc2nc(N3CCOCC3)sc2c1)c1ccccc1`, the Potency result is “inactive”.

For `O=C(CN1CCCCCC1)N1c2ccccc2Sc2ccc(C(F)(F)F)cc21`, the Potency is 13.1 µM (active).

With `O=C(Nc1ncccc1O)c1ccc(S(=O)(=O)N2CCCCCC2)cc1`, the Potency is 4.15 µM (active).

Regarding `CCOC(=O)c1cc(NC(=O)c2cccnc2)cc(C(=O)OCC)c1`, the Potency was 2.94 µM (active).

`CCC(=O)Nc1cccc(NC(=O)c2cccnc2)c1`: the Potency entry is “inactive”.

Take `Cc1ccc(Nc2nnc(SCC(=O)c3cc4ccccc4o3)s2)cc1C`: the Potency result is “inactive”.

Consider `COc1ccc(C(=O)Nc2nc(-c3ccc(OC)cc3)c(-c3ccc([N+](=O)[O-])cc3)s2)cc1`, for which the Potency entry was “inactive”.

For the compound `COCCOC(=O)C1=C(C)NC(=O)NC1c1cc2c(cc1Br)OCO2` (stereo unspecified), the Potency result was “inactive”.

For the compound `C/C(=N/OC(=O)c1ccc(Br)cc1)c1ccc(C)cc1`, the Potency entry was “inactive”.

Consider `CCCCOCCCNC(=O)c1ccccc1OCC`, for which the Potency was 10.4 µM (active).

For the compound `COC(=O)c1nc2n(n1)C(c1ccc([N+](=O)[O-])cc1)C(C(=O)Nc1ccc(Cl)cc1)=C(C)N2` (stereo unspecified), the Potency is 1.65 µM (active).

As for `COc1ccc2nc(C)cc(Nc3cccc(C(=O)O)c3)c2c1`, the Potency result was “inactive”.

In the case of `CS(=O)(=O)N(CC(=O)Nc1ccc(F)cc1)C1CCCCC1`, the Potency result is “inactive”.

Regarding `O=S(=O)(Nc1cccc(-c2ccc(N3CCOCC3)nn2)c1)c1ccc(Cl)c(Cl)c1`, the Potency entry was “inactive”.

For the compound `COc1ccc(C)cc1Nc1nc(C)nc2c1oc1ccccc12`, the Potency result is “inactive”.

With `Cc1cc(C)c(NC(=O)CN2CCCCCC2)c(C)c1`, the Potency entry was “inactive”.

Consider `COc1cc(OC)cc(C(=O)NCCCn2ccnc2)c1`, for which the Potency result is “inactive”.

Turning to `O=C(NCc1cccc(Cl)c1)C1CCC(=O)N(C2CC2)C1` (stereo unspecified), the Potency entry was “inactive”.

Take `Cn1nc([N+](=O)[O-])nc1Sc1ccc(C(C)(C)C)cc1`: the Potency was 13.1 µM (active).

Turning to `Cc1ccc(F)cc1NC(=O)CSCc1c(C)noc1C`, the Potency result is “inactive”.

As for `O=C(NC(=S)Nc1ccc(Cl)c(C(=O)O)c1)c1cncc(Br)c1`, the Potency entry was “inactive”.

Take `CCOC(=O)c1c(NC(=S)NC(=O)c2ccco2)sc2c1CCCC2`: the Potency result was “inactive”.

Consider `COc1ccccc1Nc1ncc(C(C)=O)c(C)n1`, for which the Potency entry is “inactive”.

As to `O=C(CSc1nnc(-c2cccs2)n1-c1ccccc1)N1CCN(C(=O)c2ccco2)CC1`, the Potency result was “inactive”.

Consider `Cc1cccc(NC(=O)C(C)SCc2ccccc2)c1` (stereo unspecified), for which the Potency result is “inactive”.

On to `COc1cc(CO)ccc1OCC(=O)Nc1cccc2ccccc12`, for which the Potency result was “inactive”.

As to `COc1ccc2nc(SCc3ccccc3)nc(C)c2c1`, the Potency result is “inactive”.

`O=C(Cn1nc(C(=O)O)c2ccccc2c1=O)Nc1ccc(F)cc1`: the Potency entry was “inactive”.

On to `COc1ccc(S(=O)(=O)N2CCCCCC2)cc1C(=O)N(C)Cc1cccc(OC)c1OC`, for which the Potency was 13.1 µM (active).

Take `COc1ccc(CCN(C)CCN2C(=O)c3ccccc3C2=O)cc1OC`: the Potency entry is “inactive”.

As for `COc1ccc(/C(C)=N/NC(=O)c2ccc3nc[nH]c3c2)cc1`, the Potency entry was “inactive”.

On to `CCOc1cccc(=O)c2c(C)n(CC3CCCO3)c(C)c12` (stereo unspecified), for which the Potency is 14.7 µM (active).

Consider `Cc1ccccc1CN1CCN(CC(=O)NCc2ccccn2)C1=O`, for which the Potency entry is “inactive”.

For the compound `O=C(Nc1cccc(F)c1)c1ccc(S(=O)(=O)N2CCCC2)cc1`, the Potency result is “inactive”.

On to `Cc1cccc(OP(=O)(Nc2c(C)n(C)n(-c3ccccc3)c2=O)Oc2cccc(C)c2)c1`, for which the Potency entry is “inactive”.

As to `CCOC(=O)N1CCN(C(=O)c2ccc3c(c2)N(Cc2ccc(C)cc2)CCS3)CC1`, the Potency was 13.1 µM (active).

For the compound `COc1c(C)c2c(c(O)c1C/C=C(\C)CCC(=O)O)C(=O)OC2`, the Potency is 2.56 µM (active).

For the compound `CCN(c1ccc2c(c1)OCO2)S(=O)(=O)c1cc(Br)cc2c1N(C(=O)C1CC1)CC2`, the Potency was 1.47 µM (active).

`O=S(=O)(c1ccc(F)cc1)N1CCN(C(=S)NCc2ccco2)CC1`: the Potency was 1.47 µM (active).

As for `O=c1ccn(Cc2ccccc2Cl)cc1`, the Potency entry is “inactive”.

On to `COc1ccc(C(C(=O)NC2CCCCC2)N(C(=O)c2snc(C(N)=O)c2N)c2ccccc2OC)cc1` (stereo unspecified), for which the Potency was 14.7 µM (active).

For `C#CCOCCOCCOCCNc1nc(N2CCN(C(=O)[C@H](CCC(=O)O)n3cc(C(N)CO)nn3)CC2)nc(N2CCN(C(=O)[C@H](CCCCN)n3cc(C(N)CC(C)C)nn3)CC2)n1` (stereo partly specified), the Potency entry is “inactive”.

Regarding `C=CCn1c(SCC(=O)NC(=O)Cc2ccccc2)nc2ccccc2c1=O`, the Potency entry is “inactive”.

In the case of `O=C(CCCn1c(=O)[nH]c2cc(Cl)ccc2c1=O)NCCN1CCN(c2ccccc2)CC1`, the Potency result was “inactive”.

The values are drawn from PubChem BioAssay AID504832 (National Center for Advancing Translational Sciences (NCATS), 2011).
